Compound activity: PubChem, several laboratories
The list is not random: actives were taken first. Their share in the collection is about 2.8%.
SENP8 block-1: blocks human SENP8 cleavage of Nedd8 substrate. Q96LD8. recombinant SENP8, Nedd8 substrate fluorescence. inhibition, % at 20 µM. 360,000 compounds, 0.64% hits. AID 602440; in the data active = inhibition mostly above about 40%, no sharp cut-off; inactive = mostly below about 27%
Target sequence (Q96LD8 whole entry, looked up): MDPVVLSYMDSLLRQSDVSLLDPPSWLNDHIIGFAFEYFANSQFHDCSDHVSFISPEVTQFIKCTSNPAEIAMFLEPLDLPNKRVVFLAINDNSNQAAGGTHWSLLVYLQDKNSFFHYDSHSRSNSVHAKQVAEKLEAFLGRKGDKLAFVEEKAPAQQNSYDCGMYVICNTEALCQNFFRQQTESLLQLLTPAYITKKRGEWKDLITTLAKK
SENP7 inh: SENP7 protease inhibition. recombinant SENP7, Z-RLRGG-aminoluciferin luminescence, 40 min. inhibition, % at 5 µM. 330,000 compounds, 1.5% hits;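 active = inhibition above about 50% at the single test dose, limit read from the data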;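 also: plate controls were DMSO with enzyme for no effect and no enzyme buffer wells for full effect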
Target sequence (Q9BQF6 706-1050 limits assumed): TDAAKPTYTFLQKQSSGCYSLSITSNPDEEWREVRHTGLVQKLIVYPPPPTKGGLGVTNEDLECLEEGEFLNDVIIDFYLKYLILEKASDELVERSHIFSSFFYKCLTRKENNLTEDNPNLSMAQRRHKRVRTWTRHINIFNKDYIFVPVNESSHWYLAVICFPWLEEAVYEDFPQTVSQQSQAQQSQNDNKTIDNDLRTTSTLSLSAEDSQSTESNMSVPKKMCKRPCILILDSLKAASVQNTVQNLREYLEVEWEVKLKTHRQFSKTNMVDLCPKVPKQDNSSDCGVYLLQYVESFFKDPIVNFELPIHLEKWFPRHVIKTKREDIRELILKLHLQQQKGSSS
SENP6 inh: SENP6 protease inhibition. Q9GZR1. Recombinant SENP6 catalytic domain, aminoluciferin luminescence. inhibition, % at 10 µM. 330,000 compounds, 1.8% hits. AID 2599;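 active = inhibition above about 50% at the single tested dose, limit read from the data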;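 also: plate controls were DMSO wells with enzyme for no effect and DMSO wells lacking enzyme for full effect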
HSP90 refold inh: HSP90 refolding inhibition in rabbit reticulocyte lysate; 290,000 compounds, 0.91% hits; AID 1789; inhibition, % at 5.6 µM; luciferase refolding luminescence, 3 h;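 active = inhibition above the screen-wide mean plus 3 SD, computed separately per campaign, cut at about 16% in these data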;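 also: 0% = DMSO wells and 100% = 60 µM geldanamycin wells; inhibitors lower the luminescence because luciferase stays unfolded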
SENP8 block-2: SENP8 protease inhibition; Q96LD8; purified SENP8, Z-RLRGG-aminoluciferin cleavage, luminescence; inhibition, % at 10 µM; 330,000 compounds, 1.2% hits; in the data active = inhibition above about 50%
Platelet DG rel: platelet dense granule release activity; human platelet-rich plasma, SFLLRN dense granule ATP release, luminescence; inhibition, %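 (compounds screened at 7.5 µM in platelet-rich plasma)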; 300,000 compounds, 0.22% hits; AID 1663;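 active = mean replicate score, as percent of positive control, at or above 50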
SENP8 inh conf: SENP8 (human) inhibition, single concentration confirmation | inhibition, % at 25 µM | AID 624319 | shares compounds with SENP8 block-1 | purified SENP8, Nedd8-AMC/pro-Nedd8 cleavage fluorescence, 30 min | 1,400 compounds, 15% hits; in the data active = inhibition mostly above about 39%, no sharp cut-off; inactive = mostly below about 34%
* hit, by the source's call; i = inactive; nt = no result given.

SMILES	SENP8 block-1	SENP7 inh	SENP6 inh	HSP90 refold inh	SENP8 block-2	Platelet DG rel	SENP8 inh conf
CNC(=O)N(c1ccccc1)c1ccccc1	43*	-7	-18	-6	-15	-9	12
COc1cc(C)c(C(=O)Oc2cc(C)c(C(=O)O)c(O)c2C)c(OC)c1C	44*	12	-5	0	-13	6	15
C=CCc1ccc(OC)c(OC)c1	52*	-5	-6	-6	1	0	15
CC(=O)Nc1ccc(S(=O)(=O)N2CCSC2c2ccccc2Cl)cc1 (stereo not given)	8	-9	-7	-2	-4	1	nt
CC(C)c1nnc(NC(=O)c2cccc(NC(=O)C(F)(F)F)c2)s1	-8	6	-10	0	-6	-8	nt
CC(=O)Nc1cc(-c2ccccc2Cl)cn2c(-c3ccc(S(C)(=O)=O)cc3)cnc12	i	nt	nt	nt	nt	nt	nt
CNC(=O)c1cc(S(=O)(=O)Nc2ccc3c(c2)OCO3)ccc1C	-1	-6	-5	-3	-8	-5	nt
Cc1cc(C)c(C)c(S(=O)(=O)N2CCC(C(=O)NCCCN3CCCC3=O)CC2)c1C	8	-3	-11	nt	-14	nt	nt
CC(=O)c1ccc(Nc2ccc([N+](=O)[O-])c3nonc23)cc1	32	16	37	-2	11	-2	nt
CC(=O)C1=NN(c2ccccc2)C(c2ccc3c(c2)OCO3)N1c1ccc(N2CCOCC2)cc1 (stereo not given)	44*	0	-8	2	-8	3	18
C=CCN1C=CC(=CC=C(C#N)C#N)C=C1	56*	1	-4	2	-3	-7	10
CCc1nc2c(OCC=C(C)C)cccn2c1N(C)C(=O)c1ccc(OC)cc1	43*	nt	nt	nt	nt	nt	-2
Cc1cc(C)c2nc(-n3nc(C)cc3N)cc(C)c2c1	4	-2	11	1	-4	0	nt
COc1ccc(NC(=O)C2CC(=O)OC23CCOC(C)(C)C3)cc1 (stereo not given)	42*	0	-11	7	6	-1	10
C[C@@H]1CN(c2nc3nonc3nc2N2CCSCC2)C[C@H](C)O1	41*	-5	-4	3	1	2	19
CS(=O)(=O)N(CC(=O)NCCSCc1cccc(Cl)c1)c1ccccc1F	7	-12	-9	2	-9	-3	nt
O=C(Nc1cccnc1)c1ccc(CN2CCc3ccccc3C2)cc1	51*	-4	-14	2	-9	9	34
COc1cc(N)c(C(=O)c2nccc3cc(OC)c(OC)cc23)cc1OC	16	13	-16	-4	-9	8	nt
COc1ccc(-n2[nH]c(C)cc2=O)cc1	68*	-3	-6	17*	-5	4	40
Cc1cc(NS(=O)(=O)c2ccc(NC(=O)C(CC(C)C)N3C(=O)c4ccccc4C3=O)cc2)nc(C)n1 (stereo not given)	42*	11	-1	4	7	7	-3
CC1CCC(NC(=O)COC(=O)CNC(=O)c2ccc3ccccc3c2)CC1 (stereo not given)	2	5	-10	nt	-1	nt	nt
COc1ccc(C)cc1NC(=O)CN1CCN(S(=O)(=O)c2ccc3ccccc3c2)CC1	9	-2	10	nt	8	nt	nt
CCCn1nc(C(=O)NNC(=O)CCCOc2ccc(C)cc2)c2ccccc2c1=O	-4	1	1	-2	-5	14	nt
COC(=O)CCCC1=CC2=CC(=O)C(C)(OC(=O)c3cccs3)C(=O)C2=CN1C1CC1 (stereo not given)	41*	8	22	nt	14	-2	63*
CCCc1ccc(C(=O)NNC(=O)c2ccc(Br)cc2)cc1	18	2	-8	-2	8	-4	nt
SMILES	SENP8 block-1	SENP7 inh	SENP6 inh	HSP90 refold inh	SENP8 block-2	Platelet DG rel	SENP8 inh conf
O=[N+]([O-])c1ccc(N2CCN(c3nc(-c4ccc(Cl)cc4)cs3)CC2)cc1	43*	6	-12	11	-7	0	-9
CC(C)[C@H](Nc1ccc(C(F)(F)F)cc1[N+](=O)[O-])C(=O)O	41*	5	-10	3	2	11	22
COc1cc([N+](=O)[O-])ccc1NC(=O)COC(=O)c1c[nH]c(=O)[nH]c1=O	8	3	3	nt	7	nt	nt
COC(=O)CCC(=O)OC1(C)C(=O)C=C2C=C3CCCN3C=C2C1=O (stereo not given)	53*	3	11	nt	6	-5	47*
CCCNC(=O)C1(O)c2cc(Br)ccc2NC(=O)N1c1ccc(Cl)cc1 (stereo not given)	21	2	-2	2	-1	-2	nt
CS(=O)(=O)c1ccc(Cl)c(NC(=O)CCN2C(=O)NC3(CCCC3)C2=O)c1	3	-4	4	nt	3	nt	nt
CC1=NN(c2cccc(Cl)c2)C(=O)C1	64*	20	-5	16	7	1	55*
Cc1nc(Nc2ccc(F)cc2)nc(Nc2ccc(F)cc2)c1[N+](=O)[O-]	34	2	-2	7	3	1	nt
O=C(c1ccco1)N1CCN(c2nnc(-c3ccccc3)c3ccccc23)CC1	20	-5	0	1	2	0	nt
COc1ccc(CCNC(=O)CCC(=O)N2CCN(S(=O)(=O)c3ccccc3)CC2)cc1OC	48*	-5	-16	1	-10	-4	-5
COc1ccc(C/C(N)=N/OC(=O)c2cccs2)cc1	6	0	-4	-2	-3	13	nt
COc1cc([N+](=O)[O-])cc2sc(NC(C)=O)nc12	59*	-2	-20	7	-10	9	12
Cc1nn(-c2ccccc2)c(N2CCCC2)c1/C=N/Nc1ccc(S(=O)(=O)Nc2ccccc2)cc1[N+](=O)[O-]	64*	3	4	-6	2	6	13
COc1ccccc1OCCNC(=O)c1cc(F)c(F)cc1Cl	41*	-2	6	0	-2	0	14
O=C1CCCC2=C1C1(O)C(=O)c3ccccc3C1(O)O2 (stereo not given)	51*	28	21	-1	12	-6	89*
COc1ccc(C(=O)OCC(=O)c2ccc(Br)s2)c(OC)c1	1	-4	-2	nt	3	-3	nt
COC/C=C/C1=CC2=CC(=O)C(C)(OC(=O)c3cnc4ccccc4n3)C(=O)C2=CN1Cc1ccccc1 (stereo not given)	45*	1	19	nt	2	0	26
Cc1ccc(S(=O)(=O)c2nc(-c3ccccc3F)oc2N2CC(C)OC(C)C2)cc1 (stereo not given)	-24	-3	-17	5	8	-4	nt
C#CCOCCOCCOCCNc1nc(N2CCN(C(=O)[C@H](Cc3cc4ccccc4[nH]3)n3cc([C@@H](N)C(C)CC)nn3)CC2)nc(N2CCN(C(=O)[C@H](CCCCN)n3cc([C@@H](N)CO)nn3)CC2)n1 (stereo not given in full)	nt	11	-23	12	-10	3	nt
O=C1CCc2cc(NS(=O)(=O)c3cc(F)ccc3F)cc3c2N1CC3	11	-1	-14	nt	-5	6	nt
